# Compounds with a hit are over-represented: about 7.5% of the library has one in this group of screens.
# ELG1 genotoxic – induces genotoxicity in HEK293T cells with luciferase-tagged ELG1. Potency, µM (series often up to 46 µM), most hits filed as activators. 330,000 tested, 1.3% active. HEK293T ELG1-luciferase reporter, luminescence, 16 h; note: nearly all actives have a fitted effect of over 60% in size
#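 DMSO vehicle served as control against compound-treated ELG1-luciferase HEK293T cells; exposure lasted 16 hr at 37 °C and 5% CO2, followed by ONE-Glo luminescence detection after 30 min.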
# SMN2 splice up – SMN2 splice variant enhancement | AID 1458 | HEK293 SMN2-luciferase splicing reporter, luminescence, 30-36 h | Potency, µM (series often up to 46.1 µM), most hits filed as activators | 210,000 tested, 2.8% active; note: nearly all actives have a fitted effect of over 55% in size
#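 HEK293 cells carry an SMN2 […]–luciferase reporter in which exon 7 inclusion puts luciferase in frame. Cells were plated 10-12 h before compound addition, then incubated 30-36 h at 37C. ONE-Glo luminescence was read; sodium butyrate at 4.5 mM final served as control.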
# FLuc modulator – counter-screen for miR-21 project: firefly luciferase inhibitors or activators | P08659 | purified FLuc, Km substrates, luminescence inhibition | Potency, µM (highest dose often 57.5 µM), actives largely listed as inhibitors | 360,000 tested, 6.9% active | AID 588342; note: nearly all actives have a fitted effect of over 55% in size
# Target sequence (P08659 whole entry, looked up): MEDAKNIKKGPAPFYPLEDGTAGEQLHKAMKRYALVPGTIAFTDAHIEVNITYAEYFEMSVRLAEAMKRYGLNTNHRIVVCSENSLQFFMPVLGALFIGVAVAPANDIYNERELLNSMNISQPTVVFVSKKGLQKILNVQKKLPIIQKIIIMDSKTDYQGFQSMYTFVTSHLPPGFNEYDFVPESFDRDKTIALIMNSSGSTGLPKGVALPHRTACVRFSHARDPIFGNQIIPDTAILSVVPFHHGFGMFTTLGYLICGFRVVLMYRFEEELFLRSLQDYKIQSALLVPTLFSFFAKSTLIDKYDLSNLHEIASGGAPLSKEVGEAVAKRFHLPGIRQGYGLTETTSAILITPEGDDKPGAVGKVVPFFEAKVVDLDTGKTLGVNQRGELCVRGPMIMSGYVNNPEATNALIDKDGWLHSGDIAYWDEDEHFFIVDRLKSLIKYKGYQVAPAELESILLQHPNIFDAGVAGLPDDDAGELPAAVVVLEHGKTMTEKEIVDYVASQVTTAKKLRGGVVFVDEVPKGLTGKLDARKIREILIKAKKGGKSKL
#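 Purified P. pyralis luciferase, 10 nM final, with Km-level 10 uM D-luciferin and 10 uM ATP in 50 mM Tris acetate pH 7.5, 10 mM Mg acetate, 0.01% Tween-20, 0.05% BSA; 6-point qHTS titration about 60 µM downward; luminescence read.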
# NPC1 prom act – activators of NPC1 promoter; Huh7 NPC1 promoter luciferase reporter, 24 h; Potency, µM (highest dose often 9.22 µM), most hits filed as activators; 320,000 tested, 2.4% active; AID 485313; note: nearly all actives have a fitted effect of over 60% in size
#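 NPC1 promoter–luciferase Huh7 cells; 24 h compound; luminescence.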
# Rab9 prom act – activators of Rab9 promoter; Huh7 Rab9 promoter-luciferase reporter, luminescence, 24 h; Potency, µM (top dose mostly 9.22 µM), actives largely listed as activators; 320,000 tested, 2.8% active; AID 485297; note: nearly all actives have a fitted effect of over 60% in size
#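 Huh7 reporter line, Rab9 promoter upstream of luciferase. Compound exposure 24 h at 37 °C in reduced-serum medium with 10% FBS. Read-out: luminescence.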
# Numbers stand for hits; – = inactive; ? = inconclusive; · = no result shown; [ ] = remark or other dose. Calls come from the whole dose curve; as a rule, active = well fitted curve in the direction sought with a large enough effect; inconclusive = small, poorly fitted or top-dose-only effect, or another doubt; inactive = no such curve, though single readings can be large; an effect the other way counts as inactive or inconclusive.
SMILES,ELG1 genotoxic,SMN2 splice up,FLuc modulator,NPC1 prom act,Rab9 prom act
CC1=CCC(/C=N\Nc2nnc3c(n2)[nH]c2ccccc23)CC1 (stereo unspecified),?,–,1.5µM,?,?
O=c1c2ccccc2c(/C=N/NS(=O)(=O)c2ccccc2)c(O)n1-c1ccccn1,–,–,–,–,–
CC1=NN(c2ccccc2)C(=O)C1N=Nc1ccccc1 (stereo unspecified),?,14µM,2.4µM,?,?
CCOc1ccccc1CNC(=O)c1nc(-c2ccc(Cl)cc2)n2c1CCCCC2,·,·,–,·,·
O=C(Nc1ccc(Cl)cc1C(F)(F)F)C(Sc1cccc[n+]1[O-])c1ccccc1 (stereo unspecified),–,5.6µM,–,–,–
O=C1C(Cc2ccccc2)Nc2ncnc(N3CCc4ccccc4C3)c2N1Cc1ccc(Br)cc1 (stereo unspecified),–,·,–,–,–
CN(C)C(=O)c1ccc(NC(=O)c2cncc(Br)c2)cc1,–,?,?,–,–
CCn1c(SCc2ccc(C(=O)Nc3nccs3)cc2)nnc1-c1ccc(N)cc1,–,–,16.9µM,–,–
COc1ccccc1NC(=O)c1cc2cc(Br)ccc2cc1O,–,·,17µM,–,–
CCOc1ccc(N(C)S(=O)(=O)c2cc(-c3cc(C)no3)ccc2CC)cc1,–,·,–,–,–
CCCCNc1nc2c(c(=O)n(Cc3ccc(Cl)cc3)c(=O)n2C)n1C,·,–,–,·,·
C/C(=N\Nc1nc2ccc(Cl)cc2o1)c1ccccc1,–,·,16.9µM,–,?
COC(=O)c1ccc(CSc2ncnc3c2nnn3-c2ccc(F)cc2)o1,–,–,8.5µM,–,–
CCOc1cc(C(c2c(C)[nH]n(-c3ccccc3)c2=O)c2c(C)[nH]n(-c3ccccc3)c2=O)ccc1O,·,–,12µM,·,·
COc1cc(/C=C/C(=O)OCC(=O)N(C)CC(=O)Nc2ccc(F)cc2)ccc1OC(F)F,–,·,–,–,–
CC1CCN(CC(=O)Nc2cccc(C(=O)Nc3cccc(C(F)(F)F)c3)c2)CC1,–,–,–,–,–
COC(=O)c1ccc2c(c1)SC1=C(CCCC1=O)N2,20.6µM,–,19µM,–,–[1.84 µM]
Cc1ccc(-c2nc(COC(=O)C3=NN(c4ccccc4)C(=O)CC3)cs2)cc1,–,·,?,–,–
COc1ccccc1CN=C1Nc2ccccc2CS1,–,?,23.9µM,?,?
CCCCCOCC(O)CCC(=O)NN (stereo unspecified),–,–,–,–,–
CN(C)c1ccc([C@@H]2[C@@H]([N+](=O)[O-])[C@H]3C=Cc4ccccc4N3[C@H]2C(=O)c2ccc(Cl)cc2)cc1,–,–,?,–,–
CC(=O)Nc1ccc(NC(=O)c2ccc3c(c2)CCN3S(=O)(=O)c2ccc(C)cc2)cc1,·,–,–,·,·
CCOC(=O)c1c(NC(=O)c2ccc(S(=O)(=O)N3CCC(C)CC3)cc2)sc2c1CCN(CC)C2,·,·,–,·,·
O=C(CN1CCN(c2ccccc2O)CC1)Nc1ccc2c(c1)OCCCO2,–,·,–,–,–
COc1ccc(C(=O)Nc2nc(CC(=O)NCCc3ccccc3)cs2)cc1,–,·,4.8µM,–,–
SMILES,ELG1 genotoxic,SMN2 splice up,FLuc modulator,NPC1 prom act,Rab9 prom act
COc1ccc(/C=C/C(=O)NC(=S)Nc2ccccn2)cc1,?,·,?,1.26µM,0.891µM
CCSc1nnc(NC(=O)c2cccs2)s1,–,–,19µM,?,?
Fc1ccc(-c2cn3cc(Cc4ccccc4Cl)sc3n2)cc1,·,2.2µM,0.48µM,·,·
O=C(CNCC1CCCO1)NCc1ccco1 (stereo unspecified),–,·,–,–,–
COc1ccc(CCNC(=O)CCC(=O)Nc2nnc(C(C)C)s2)cc1OC,–,–,–,–,–
Cc1cccc(NC(=O)COC(=O)CNC(=O)C2CCCCC2)c1,–,–,–,–,–
O=C(Nc1cc2nn(-c3ccccc3)nc2cc1Cl)c1ccco1,9.2µM,11µM,?,4µM,3.5µM
CC1CCC(NC(=O)COC(=O)c2ccco2)CC1 (stereo unspecified),–,·,23.9µM,–,–
COc1ccccc1C1=NC(c2ccc(C)cc2)N=C1C (stereo unspecified),–,?,15.1µM,?,?
Fc1ccc(COc2cccc3cccnc23)cc1,?,–,17µM,?,?
Cc1ccc2nc(Cl)c3cc(C(=O)NCCCN4CCC(C)CC4)sc3c2c1,·,–,–,·,·
CCN(CC)C(=O)CSc1ncnc2c1nnn2-c1ccc(F)cc1,–,–,13µM,–,–
CN1C[C@H](c2ccccc2)C(O)([C@]2(c3ccccc3)CN(C)C[C@@H](c3ccccc3)C2=O)[C@H](c2ccccc2)C1 (stereo partly specified),·,–[9.22 µM],·,·,·
Nc1nc(Nc2ccccc2F)nc(N2CCCC2)c1[N+](=O)[O-],?,·,17µM,–,?
O=C(Nc1ccc(C(=O)OCc2cc(=O)n3nc(C4CC4)sc3n2)cc1)c1cccc(F)c1,·,·,–,·,·
CCOC(=O)c1c(C)[nH]c(CCC(=O)NCc2ccc(CC)cc2)c1C,·,·,–,·,·
CN(Cc1ccccc1)C(=O)CN1CCN(S(=O)(=O)c2ccc(Cl)c(Cl)c2)CC1,–,·,–,–,–
O=C(O)c1ccc2c(c1)C(=O)N(CCc1c[nH]c3ccccc13)C2=O,?,·,17µM,2.5µM,3.2µM
CC(C)(C)c1cc(NC(=O)Nc2ccccc2)no1,?,·,4.8µM,1.4µM,1.3µM
O=C(OCc1ccc(Cl)c(Cl)c1)c1ccc[nH]1,?,·,24µM,?,?
CCN1C[C@@H]2[C@@H]3C(=O)N(Cc4ccccc4)C(=O)[C@@H]3[C@](CC)(C1=O)N2C(=O)c1ccc(C(F)(F)F)cc1,–,·,·,·,·
c1ccc2nc3c(nc2c1)OCC1CCCCN31 (stereo unspecified),?,·,3.79µM,4.47µM,2.51µM
NS(=O)(=O)c1ccc(CCNC(=O)c2cc(-c3ccc(Br)cc3)nc3ccccc23)cc1,–,–,?,–,–
COc1ccc(CN(Cc2ccc(C(=O)O)cc2)C(=S)Nc2cccc(C)c2)cc1OC,–,·,–,–,–
Cc1ccc(-c2nnc(CCC(=O)NCC3C4CC5CC(C4)CC3C5)o2)s1 (stereo unspecified),?,·,19µM,?,2.5µM
CC(=O)Nc1cc(CN2CCCCC2)c(O)c2ncccc12,·,–[9.22 µM],·,·,·
COc1ccccc1/C=C1/SC(=S)N(CCC(=O)Nc2cccnc2)C1=O,–,·,–,–,–
Nc1ncnc2c1ncn2[C@@H]1O[C@H](CNC(=O)[C@@H](N)Cc2ccc(C(F)(F)F)cc2)[C@@H](O)[C@H]1O,–,·,·,·,·
Nc1c(-c2cccc(Cl)c2)cnc2c(-c3ccccc3)cnn12,?,·,4.3µM,1.3µM,?

# Source: PubChem BioAssay
